Compounds with a hit are over-represented: about 27% of the library has one in this group of screens.
CYP2C9 inhib: inhibitors of human CYP2C9 | inhibition, % at 5 µM | CYP2C9 Supersomes, luciferin-H conversion, luminescence | AID 777 | actives 20% (n = 96,000);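 active = blocking of liver enzyme CYP2C9 beyond about 50% at 5 µM, limit read from the data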
CYP2C9 activ: increases human cytochrome P450 2C9 activity. actives 1.4% (n = 96,000). activation factor at 5 µM. P11712. recombinant CYP2C9, luciferin-H conversion, luminescence; stronger effect = higher value; factor 1 = untreated enzyme, 0 = blocked. AID 1024;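 active = activation factor of 2 or more for CYP2C9 at a 5 µM dose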;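 also: 0 = sulfaphenazole-blocked wells and 1 = vehicle-only wells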
sEH inh: inhibitors of human soluble epoxide hydrolase | recombinant human sEH enzymatic activity assay | inhibition, % at 2 µM | actives 0.34% (n = 91,000) | P34913; in the data active = inhibition above about 80%
CYP2C19 act: activators of human cytochrome P450 2C19; P33261; recombinant CYP2C19, luciferin-H EGE luminescence; stronger effect = higher value; 0 = fully inhibited enzyme, 1 = untreated enzyme; activation factor at 5 µM; 96,000 tested, under 10 active; AID 1025;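 active = activation factor of at least 2 at 5 µM in the primary screen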;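 also: 0 = wells with 2.5 mM tranylcypromine and 1 = vehicle-only wells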
Target sequence (P33261 whole entry, looked up): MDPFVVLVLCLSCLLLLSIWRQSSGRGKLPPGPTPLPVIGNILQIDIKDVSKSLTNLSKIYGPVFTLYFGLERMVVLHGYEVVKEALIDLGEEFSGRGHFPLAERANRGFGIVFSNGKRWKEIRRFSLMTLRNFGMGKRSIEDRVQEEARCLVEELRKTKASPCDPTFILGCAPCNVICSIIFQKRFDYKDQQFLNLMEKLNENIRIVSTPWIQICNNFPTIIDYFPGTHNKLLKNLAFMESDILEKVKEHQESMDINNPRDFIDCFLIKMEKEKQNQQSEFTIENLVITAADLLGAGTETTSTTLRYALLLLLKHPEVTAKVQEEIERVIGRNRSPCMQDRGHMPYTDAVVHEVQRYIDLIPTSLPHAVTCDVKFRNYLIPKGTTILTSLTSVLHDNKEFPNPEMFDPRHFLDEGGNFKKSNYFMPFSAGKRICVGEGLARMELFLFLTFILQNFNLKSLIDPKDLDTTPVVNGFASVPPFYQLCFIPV
CYP2C19 inhib: human CYP2C19 inhibition | P33261 | CYP2C19 Supersomes, luciferin-H EGE luminescence, 30 min | inhibition, % at 5 µM | actives 21% (n = 96,000) | AID 778;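 active = CYP2C19 inhibition above a set limit at 5 µM in the primary screen, cut at about 50% in these data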;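 also: plate controls were negative control wells for no effect and 2.5 mM tranylcypromine positive control for full effect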
sEH act: activators of human soluble epoxide hydrolase; P34913; purified human sEH enzymatic activity, activator screen; activation, % at 2 µM; actives 0.04% (n = 91,000); in the data active = activation above about 37%
* hit, by the source's call; · = not tested or not shown.

SMILES	CYP2C9 inhib	CYP2C9 activ	sEH inh	CYP2C19 act	CYP2C19 inhib	sEH act
COCCNC(=O)c1ccccc1NC(=O)CN(c1ccc2c(c1)OCO2)S(C)(=O)=O	92*	0.1	·	0.1	86*	·
CCOC(=O)C1C(=O)OC2(CCOC(C)(C)C2)C1C(=O)OCC (centres undefined)	-17	1.2	-7	0.8	18	11
CCOc1ccc(C(O)c2nccn2Cc2ccccc2)cc1 (centres undefined)	35	0.7	5	0.2	80*	-4
CC(=O)Nc1ccc(S(=O)(=O)N2CCC(NC(C)=O)(c3cccc(F)c3)CC2)cc1	75*	0.3	21	0.1	93*	-17
CCC(Sc1nc(-c2ccccc2)c(C#N)c(=O)[nH]1)C(=O)Nc1nnc(C)s1 (centres undefined)	67*	0.3	-10	0.9	11	10
CC(SCC(=O)Nc1ccc(S(=O)(=O)N2CCCCC2)cc1)C(=O)O (centres undefined)	56*	0.4	21	0.9	7	-22
CCN(CC)C(=O)c1sc(NC(=O)c2cc(-c3ccc(C)s3)nc3ccccc23)c(C(=O)OC)c1C	51*	0.5	-8	1	-1	6
COC(=O)C(C)N(C(=O)c1cccc(Cl)c1)c1c(C)cccc1C (centres undefined)	62*	0.4	-10	0.3	72*	6
Cc1ccc(CNC(=O)C23CN(Cc4ccccc4)CC2C(c2ccc([N+](=O)[O-])cc2)=NO3)cc1 (centres undefined)	33	0.7	6	0.4	58*	-6
COc1cccc(Nc2nc(-c3sc(NC(=O)CC(C)C)nc3C)cs2)c1	86*	0.1	29	0.2	84*	-28
C=C(C)COc1ccc(-c2[nH]ncc2-c2ccccc2)c(O)c1	83*	0.2	-16	0.6	41	20
CC(C)(C)c1[nH]nc2c1C(c1ccncc1)C(C#N)=C(N)O2 (centres undefined)	72*	0.3	9	0.4	60*	-5
c1ccc(Cn2nnc3c(NCC4CCCO4)ncnc32)cc1 (centres undefined)	-138	2.4*	-7	0.7	33	9
CC(C(=O)N1c2ccc(F)cc2CCC1C)N1C(=O)c2ccccc2C1=O (centres undefined)	45	0.5	4	0.3	69*	-6
O=c1nc(NCc2ccco2)sc2ncccc12	7	0.9	5	1.1	-9	-2
COc1ccc(CNC(=S)Nc2cccc(C)c2C)cc1	-14	1.1	-2	0.5	49	2
COc1cccc(Cn2cnc3c(NS(=O)(=O)c4ccc(Cl)cc4)c(C)c(C)cc32)c1	37	0.6	31	0.9	10	-30
COc1ccc(/C=N/NC(=O)CCc2ccccc2)cc1O	11	0.9	2	1	1	-4
O=C(Cc1sc(-c2ccccc2Cl)nc1-c1ccccc1)Nc1ccc(F)cc1	73*	0.3	-2	0.6	39	2
CCCN(CCC)C(=S)NC(=O)c1ccc(Cl)cc1Cl	19	0.8	-15	0.5	47	16
CCCCN(C)C(=O)c1coc(=O)c2ccccc12	-1	1	-2	0.9	10	2
CCOC(=O)N1CCC(NC(=O)CS(=O)(=O)Cc2nc(-c3cccc(OC)c3)oc2C)CC1	12	0.9	0	0.9	10	-1
O=C(Cn1cc2c(n1)CCCC2)N1CCCC1	-10	1.1	1	1	0	-3
O=C(Nc1ccccc1C(=O)N1CCOCC1)C1CCCO1 (centres undefined)	-16	1.2	-3	1.1	-7	4
O=S(=O)(c1cccs1)N1CN(Cc2ccc(F)cc2)c2nc3ccccc3nc21	70*	0.3	-6	0.8	22	6
SMILES	CYP2C9 inhib	CYP2C9 activ	sEH inh	CYP2C19 act	CYP2C19 inhib	sEH act
Cc1noc(C)c1CSc1nc2ccccc2c(=O)n1-c1ccc(F)cc1F	94*	0.1	·	0.6	39	·
O=C(CCNS(=O)(=O)c1cccc2nonc12)NCc1cccs1	-101	2*	·	0.8	16	·
CC(=O)c1c(C)[nH]c(C(=O)NCCN2CCC(C)CC2)c1C	-2	1	·	1.1	-7	·
O=C(CCCCCn1c(=O)[nH]c2ccsc2c1=O)NCc1ccc2c(c1)OCO2	63*	0.4	48	0.7	32	-50
Fc1cccc(Cl)c1CSc1nnc(CN2CCOCC2)n1-c1ccccc1	11	0.9	-18	0.7	25	19
CC1=C(C(=O)OC(C)C)C(c2ccc(F)cc2)NC(=O)N1 (centres undefined)	30	0.7	6	0.2	85*	-4
CC(=O)Nc1cc(OC(=O)c2ccco2)cc(OC(=O)c2ccco2)c1	66*	0.3	-5	0.7	26	7
CS(=O)(=O)N(Cc1ccc(C(=O)NC2CCCCC2O)cc1)c1ccccc1 (centres undefined)	4	1	9	1.1	-5	-9
Cc1ccc(CN(C(=O)c2cc3ccccc3oc2=O)C2CCS(=O)(=O)C2)cc1 (centres undefined)	29	0.7	-2	0.9	8	3
Cc1ccsc1/C=C1\CCc2ccccc2C1=O	87*	0.1	-4	0.1	93*	2
COc1ccccc1C(CCN(Cc1cccs1)C(C)=O)c1ccco1 (centres undefined)	90*	0.1	2	0.1	92*	0
Cc1ccc(-c2nnn(CCC(=O)NC3CCCC3)n2)cc1	76*	0.2	2	0.5	45	-4
CCOC(=O)n1c(=O)oc2ccc(Cl)cc21	·	·	-4	·	·	8
C=C(C)CN=c1scc(C)n1/N=C/c1ccco1	44	0.6	·	0.1	88*	·
N#Cc1ccc(Oc2nc(Nc3ccc(F)cc3)nc(N3CCCC3)n2)cc1	6	0.9	-13	0.9	5	13
CCOC(=O)c1c(C)n(C)c2ccc(OCC(O)CN(CC)CC)cc12 (centres undefined)	0	1	1	1.1	-9	0
O=C1CN(Cc2ccccc2)C(=NCc2ccco2)S1	97*	0	7	0.1	90*	-6
Cc1ncc2c(c1OC(=O)c1ccccc1)COC(C)(C)OC2	78*	0.2	-4	0	100*	5
CC(C)(C)NC(=O)C(c1ccco1)N(C(=O)Cn1nnc(-c2ccc(F)cc2)n1)c1ccccc1F (centres undefined)	12	0.9	-12	0.8	23	16
Cc1ccccc1OCCSc1nnc(C)n1-c1ccccc1	24	0.8	-11	0.7	34	8
Cc1cc(C)nc(N(C#N)S(=O)(=O)c2ccccc2)n1	38	0.6	9	0.8	20	-10
COc1cccc(-n2c(SCC(=O)NCc3ccco3)nnc2-c2c[nH]c3ccccc23)c1	59*	0.4	-8	0.3	66*	10
Cc1ccc(-n2nnc3c(=O)n(CC(=O)NCC4CCCO4)cnc32)cc1 (centres undefined)	-26	1.3	10	1.1	-10	-9
CC(CN(C(N)=O)c1ccccc1O)C(=O)O (centres undefined)	-38	1.4	3	1.2	-18	-4
Cc1c(-c2cccs2)[n+](=O)c2c(n1[O-])CCCCC2	49	0.5	·	0.4	59*	·
Cc1nc2ccccc2c(=O)n1NCc1cccs1	21	0.8	-4	0.3	75*	5
